High-throughput results as filed in PubChem.
aSyn yeast inh: qHTS of alpha-syn Inhibitors. Yeast expressing alpha-synuclein, growth rescue, BacTiter-Glo, 24 h. Potency, µM (highest dose often 46.1 µM), without a hit: top-dose growth rescue (activation), hits mostly activators. 370,000 tested, 0.14% active. AID 652106, 2013; further: % of control where 0% means no effect; nearly all actives have a fitted effect of over 65% in size
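Screening used galactose-induced yeast with toxic alpha-synuclein levels, exposed to compound for 24 hr at 30 deg C. Cell growth, read with BacTiter-Glo luminescence, gave the measured signal.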
TDP43 rescue: qHTS of TDP-43 Inhibitors; TDP-43 expressing yeast growth rescue, BacTiter-Glo, 24 h; Potency, µM (doses to about 46.1 µM), for inactives: at the highest dose growth rescue (activation), hits mostly activators; 410,000 tested, 1.8% active; AID 652104, 2013; further: % of control where 0% means no effect; nearly all actives have a fitted effect of over 50% in size
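Growth rescue of TDP-43-toxic yeast measured as ATP luminescence (BacTiter-Glo). Cells grown to mid-log in raffinose, induced in galactose at OD600=0.02, exposed to compound 24 hr at 30 deg C.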
FUS yeast rescue: qHTS for Suppressors of FUS Proteinopathy: Primary screen using FUS-linked yeast assay; S. cerevisiae FUS-expressing, growth rescue, OD600, 24 h; Potency, µM (titrated, usually from 76.6 µM), most hits filed as activators; 390,000 tested, 0.24% active; AID 1347120, 2019;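 further: plate controls were DMSO vehicle for no effect and reference control for full effect; nearly all actives have a fitted effect of over 55% in size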
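Yeast expressing FUS under galactose induction, OD 0.005 in 2% galactose medium; compounds in a dilution series, 24 h at 30C. Growth rescue by absorbance at 600 nm; CP55940 positive control, DMSO negative.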
Abeta rescue: qHTS for compounds that reverse cellular toxicity of Amyloid beta (A-beta) peptide in yeast: Primary Screen | yeast expressing A-beta42, growth rescue, OD600, 48 h; response scale: 0% DMSO, 100% iron-clioquinol control | Potency, µM (highest dose often 46.1 µM), actives largely listed as activators | 410,000 tested, 0.063% active | AID 1347071, 2019; further: nearly all actives have a fitted effect of over 55% in size
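Growth rescue measured by 600 nm absorbance after 48 h yeast culture at 30 C with compound. Values normalized between DMSO and an equimolar ferric chloride plus clioquinol control.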
* hit, by the source's call; i = inactive; ? = inconclusive; . = no result shown; [ ] = dose if it differs, or a comment. Rows were chosen to be rich in hits. Some 2.1% of all compounds tested hit in one or more screens of this group. The call rests on the fitted dose curve; in most records, active means well fitted curve in the direction sought with a large enough effect; inconclusive means small, poorly fitted or top-dose-only effect, or another doubt; inactive means no such curve, though single readings can be large; an effect the other way counts as inactive or inconclusive. Potency means the concentration at half of the fitted maximal effect.

SMILES | aSyn yeast inh | TDP43 rescue | FUS yeast rescue | Abeta rescue
CCCCN(CCCC)S(=O)(=O)c1ccc(NC(=O)c2cccs2)cc1 | -2.5% | -29.2% | 2µM* | i
CN=c1scc(-c2ccco2)n1/N=C/c1ccc(O)c(O)c1 | 13.4% | 28.2µM* | i | i
C=Cc1ccc(Cn2c(C(=O)O)c(CNCc3cccs3)c3ccc(C)cc32)cc1 | . | 0.0% | ? | i
OC[C@@H]1[C@@H](c2ccccc2)C(c2cccc(Cl)c2)=NN1c1ccccc1 | -69.1% | -79.6% | ? | i
Cc1cccc2sc(NC(=O)CCn3cccc3)nc12 | -1.2% | ? | i | ?
COc1ccccc1NC(=O)Cn1nc(-c2ccc(Cl)cc2)c2ccccc2c1=O | 15.3% | 28.1% | i | i
Cc1c(C(c2ccc(F)cc2)c2c(C)n(C)n(-c3ccccc3)c2=O)c(=O)n(-c2ccccc2)n1C | 6.4% | 2.1% | i | i
O=C(NCCn1cccn1)C1CCC(=O)N(CCc2ccccc2)C1 (stereo not drawn) | -6.5% | 13.0% | i | i
O=c1oc2ccccc2cc1-c1csc(Nc2nc3c(F)cccc3s2)n1 | 1.5% | -3.1% | . | i
Cn1nc(-c2ccc(OCC(=O)Nc3ccccc3)cc2)c2ccccc2c1=O | . | 15.8µM* | i | i
Cc1nc(-c2cccnc2)sc1C(=O)Nc1cccc(C(F)(F)F)c1 | -9.2% | 12.6µM* | i | i
COC1=C(Br)C(=O)c2ncccc2C1=O | 15.8µM* | 27.9% | . | i
N/C(=N\OC(=O)c1ccc(Br)cc1)c1ccccc1 | -25.0% | ? | i | i
Cc1ccc(C)c(CS(=O)(=O)c2cn(CC(=O)N(C(C)C)C(C)C)c3ccccc23)c1 | . | ? | i | i
COc1ccc(N2C(=O)CC(Sc3nnc(-c4ccccc4)o3)C2=O)cc1 (stereo not drawn) | . | 11.2µM* | i | i
O=C(NCCc1ccccc1Cl)c1sc2ncccc2c1-n1cccc1 | . | 17.8µM* | ? | i
COc1ccccc1CNC(=O)C(C)n1c(=O)cc(-c2ccccc2)c2c(C)nn(C)c21 (stereo not drawn) | . | 15.8µM* | ? | i
Cc1cc(C)n(-c2nc(NC(C)(C)C)nc(NC(C)(C)C)n2)n1 | 0.5% | 4.6% | i | ?
O=C(C1CCCCC1)N1C[C@@H](n2cc(-c3ccc(F)cc3)nn2)[C@H](O)C[C@@H]1c1ccc(Cl)cc1 | 2.0% | 22.4µM* | i | i
O=C(COc1ccccc1)NNC(=S)NC(=O)c1ccc(Cl)cc1Cl | ? | 3.55µM* | i | ?
CC(C)CC(C(=O)NCCc1ccccc1)N1Cc2ccccc2C1=O (stereo not drawn) | . | -4.4% | i | i
COc1cccc(NC(=O)c2cc(-c3ccccn3)nc3ccccc23)c1 | -3.3% | 25.1µM* | . | i
CCOC(=O)[C@H]1[C@H]2COc3ccc(Cl)cc3[C@@H]2N2C(=O)c3cc(Br)ccc3NC(=O)[C@@]12C | 4.3% | ? | ? | ?
CC1=Nc2cc(C(=O)O)ccc2Sc2c(C)ccc(C)c21 | 6.6% | 25.1µM* | i | i
Cc1ccc(-c2ccccc2)n1-c1ccc(C(=O)O)cc1 | -26.2% | 12.6µM* | i | i
SMILES | aSyn yeast inh | TDP43 rescue | FUS yeast rescue | Abeta rescue
CC(C)NC(=O)C1CCN(c2nc3ccccc3nc2C(F)(F)F)CC1 | . | -4.1% | i | i
COc1ccccc1CNC(=O)CN1C(=O)COc2ccc(S(=O)(=O)N3CCCCC3)cc21 | 1.6% | 1.2% | i | i
CCSc1ccccc1C(=O)n1nnc2ccccc21 | 7.3% | 9.1% | i | i
CC(=O)Nc1ccc(C(=O)Cn2c3[n+](c4c(F)c(F)ccc42)CCCCC3)cc1 | 5.9% | -0.5% | i | i
CC(C)Oc1ccc(S(=O)(=O)N2CCCCCC2)c2ccccc12 | . | . | i | .
c1ccc(-n2nnnc2-c2cnc(-c3cccnc3)nc2-c2cccs2)cc1 | 7.9% | 31.6µM* | ? | i
CNc1ncc(C(=O)c2ccc(Cl)c(Cl)c2)s1 | -4.9% | ? | i | i
CCOc1ccc(NC(=S)NC(=O)c2c(Cl)cnn2CC)c([N+](=O)[O-])c1 | 2.3% | 4.7% | . | i
CN(CC(=O)Nc1cccc(F)c1)C(=O)c1sccc1-c1ccccc1 | 0.4% | 14.2% | i | i
Cc1nc2c3ccccc3n(Cc3ccccc3F)c2s1 | -8.7% | 0.0% | i | i
O=C(Nc1nc(-c2ccc(F)c(F)c2)cs1)C1=COCCO1 | 0.2% | 3.98µM* | i | i
COc1ccccc1N1CCN(C(=O)c2cccs2)CC1 | 2.4% | 20.8% | i | i
Clc1cccc(N2CCN(c3c4c(nc5nncn35)CCC4)CC2)c1 | . | 17.8µM* | i | i
CCO[C@H]1OC(C(=O)Nc2ccccc2)=C[C@@H](c2ccc(C(F)(F)F)cc2)[C@@H]1CCCO | ? | 35.5µM* | i | i
O=C(C(=O)N1CCC(c2ccccc2)CC1)c1ccc(F)c(F)c1 | 9.4% | 22.4µM* | i | i
Cc1cccc(C)c1NC(=O)C(c1ccncc1)n1c(=O)c(-c2cc3ccccc3[nH]2)nc2ccccc21 (stereo not drawn) | 5.1% | 14.1µM* | ? | i
CCOC(=O)CN1C(=O)S/C(=C/c2ccc(C)o2)C1=O | 3.6% | 12.6µM* | i | i
COc1ccc(NC(=O)C2CCCN(c3ncccn3)C2)cc1 (stereo not drawn) | -7.0% | 5.9% | i | i
CCCCNC(=O)C1(C)CCCCN1C(=O)c1ccc2c(c1)C(C)(C)CCC2(C)C (stereo not drawn) | 6.1% | 20µM* | i | i
c1cnc2c(c1)ccc1cccnc12 | -6.0% | 35.5µM* | i | i
CC(C)COc1ccc(-c2nnc(-c3ccco3)o2)cc1 | -0.8% | 10µM* | i | i
Cc1nc(N2CCN(S(=O)(=O)c3ccccc3C#N)CC2)c2c(-c3ccccc3)csc2n1 | -0.6% | 7.7% | i | i
CN1OC[C@@H]2CN(C(=O)Cc3ccccc3)[C@H](c3ccccc3Br)C[C@@H]21 | 0.7% | 0.0% | i | i
COc1ccc(C(=O)Nc2c3c(nn2-c2ccc(Cl)cc2)CS(=O)(=O)C3)cc1 | 2.6% | -3.7% | i | i
CCOC(=O)C1=CCN(S(=O)(=O)c2ccc(Cl)cc2)C1c1cccc(C)c1 (stereo not drawn) | 11.6% | 14.1% | ? | i
CC1=C(C(=O)Nc2cccnc2)C(c2ccc(Cl)cc2)n2nc(SCc3ccccc3)nc2N1 (stereo not drawn) | . | -0.5% | i | i
Cc1ccn2c(=O)nc(SCC(=O)Nc3cccc4ccccc34)nc2c1 | 15.3% | -1.8% | 22.4µM* | i
COC(=O)c1cc(C(=O)OCC(=O)Nc2ccccc2OC(F)F)cc([N+](=O)[O-])c1 | 15.0% | 22.4µM* | i | i
